The values below come from PubChem BioAssay AID1159580 (chemical genetic matrix, 2015).

The test can be described thus: chemical genetic growth profiling, strain panel (AID 1159580).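 Further: tested at 20 µM; growth read once vehicle control cultures reached saturation at 30 °C; 1 = growth at the plate median or of vehicle wells; lower values mean less growth of the strain.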 Conditions: S. cerevisiae deletion strains, growth OD.

Structures are written as SMILES. The campaign covered roughly 5,500 compounds. About 2,000 (36%) were called active. Not shown: some 18% with an inconclusive outcome. This is one part of the list. Values without a mark were called inactive. No stated cut-off is given here; in the data, active means normalized growth mostly below about 0.91 (no sharp cut-off); inconclusive means no clear call, values can overlap the other calls; inactive means mostly above about 0.92.

As to `CC(=O)c1c(O)c(C)c(O)c(Cc2c(O)c3c(c(C(=O)/C=C/c4ccccc4)c2O)OC(C)(C)C=C3)c1O`, the normalized growth reads like this: (locus YAL013W, strain DEP1, hits give low values) 0.909; (locus YAL040C, strain CLN3, hits give low values) 1; (locus YCL061C, strain MRC1 (second series), hits give low values) 0.917 (active); (locus YDR150W, strain NUM1, hits give low values) 0.883 (active); (locus YDR363W, strain ESC2, hits give low values) 0.999; (locus YER002W, strain NOP16, hits give low values) 1.06. In addition, the normalized growth was 0.989 (locus YGR078C, strain PAC10, hits give low values); 0.876 (locus YGR229C, strain SMI1, hits give low values); 0.877 (active) (locus YJR075W, strain HOC1, hits give low values); 0.877 (active) (locus YMR307W, strain GAS1, hits give low values); 0.857 (locus YNL153C, strain GIM3, hits give low values); 1.06 (locus YNL175C, strain NOP13, hits give low values). Further, the normalized growth is, setting by setting: (locus YNL197C, strain WHI3, hits give low values) 1.01; (locus YNL224C, strain SQS1, hits give low values) 1.01; (locus YOR083W, strain WHI5 (second series), hits give low values) 0.898; (locus YPL055C, strain LGE1, hits give low values) 0.881 (active); (locus YPL241C, strain CIN2, hits give low values) 0.902 (active).
